Source: PubChem BioAssay AID1851 (National Center for Advancing Translational Sciences (NCATS), 2009)
The campaign covered roughly 16,000 compounds. About 2,600 (16%) were called active. Not shown: some 20% with an inconclusive outcome. The call rests on the fitted dose curve; in most records, active means well fitted curve in the direction sought with a large enough effect; inconclusive means small, poorly fitted or top-dose-only effect, or effect the other way; inactive means no such curve, though single readings can be large or run the other way. Only a sample is shown.

molecular target: Cytochrome P450 2D6 (Homo sapiens) (UniProt P10635); experiment: Cytochrome panel assay with activity outcomes; details: recombinant CYP, pro-luciferin dealkylation, luminescence, p450-cyp2d6; series mostly up to 57.1 µM; activity, negative = inhibition: at the top concentration
Sequence (P10635 whole entry, looked up): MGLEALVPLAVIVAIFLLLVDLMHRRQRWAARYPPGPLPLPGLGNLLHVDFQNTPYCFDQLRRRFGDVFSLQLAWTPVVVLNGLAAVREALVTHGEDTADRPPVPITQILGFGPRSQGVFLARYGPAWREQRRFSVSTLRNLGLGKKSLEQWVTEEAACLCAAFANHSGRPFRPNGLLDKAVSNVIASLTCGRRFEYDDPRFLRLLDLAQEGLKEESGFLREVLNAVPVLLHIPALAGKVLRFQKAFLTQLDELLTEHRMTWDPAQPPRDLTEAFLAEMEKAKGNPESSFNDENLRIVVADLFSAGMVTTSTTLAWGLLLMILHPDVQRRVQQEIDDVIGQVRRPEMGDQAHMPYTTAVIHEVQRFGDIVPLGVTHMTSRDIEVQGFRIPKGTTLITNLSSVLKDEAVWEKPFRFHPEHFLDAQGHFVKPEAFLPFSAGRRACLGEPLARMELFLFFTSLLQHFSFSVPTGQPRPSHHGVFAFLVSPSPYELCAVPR
On the % scale 0 is the no-effect control and ±100 the full control effect.

activity, negative = inhibition, inactive:
CC(C)=CCC/C(C)=C/CO/N=C1/C[C@@H](O)[C@@H](O)[C@@H]2[C@@H]3C(=O)N(Cc4ccccc4)C(=O)[C@H]3CC[C@H]12 -8.8% [at 11.4 µM]
CN1CCN(c2ncc3nc(CCc4ccccc4)c(=O)n(C)c3n2)CC1 -8.43%
NC(=O)C1=CN([C@@H]2O[C@@H](COP(=O)(O)OP(=O)(O)OC[C@@H]3O[C@H](n4cnc5c(N)ncnc54)[C@@H](OP(=O)(O)O)[C@@H]3O)[C@H](O)[C@@H]2O)C=CC1 5.16%
O=C1NCCN1Cc1cccc(Cl)c1 2.96%
CCCCn1c(SC(C)C(N)=O)nc2cc(C(=O)OC)ccc2c1=O (stereo not drawn) 28.8%
CN(C)c1ncc2nc(-c3ccc(Cl)cc3)c(=O)n(Cc3cccs3)c2n1 0.505%
CC1(C)O[C@@H]2C[C@H]3[C@H]4C[C@H](F)C5=CC(=O)CC[C@]5(C)[C@@H]4[C@H](O)C[C@]3(C)[C@]2(C(=O)CO)O1 1.64% [at 25.6 µM]
Cc1cc2nc(C)n(CCCN)c2cc1C -23.3%
Cc1ccc(C(=O)N/N=C\c2cccn2C)cn1 23.5%
CC(=O)Nc1cccc(NC(=O)C2CCCN2C(=O)Nc2ccccc2C)c1 (stereo not drawn) -10.4%
CC(=O)OC1CCC(OC(C)=O)c2c1n([O-])c(C)c(C)[n+]2=O (stereo not drawn) 3.23%
Cc1cccc(-n2cccc2)c1C#N 4.73%
Cc1nnsc1SC(C)C(=O)O (stereo not drawn) -11%
O=c1c(-c2ccccc2)c(O)c2cccc3c2n1CCC3 1.79%
Nc1nc(-c2cc(-c3cccc4ccccc34)nc(N)n2)cc(-c2cccc3ccccc23)n1 -0.19% [at 11.4 µM]
Cn1nc(-c2ccccc2)c(C(=O)Nc2ccc(Cl)cc2)c1Cl 18.7%
COc1cccc(Nc2ncc(C(=O)O)c3ccccc23)c1 -14.6%
CCOC(=O)C1=C(C)Nc2ncnn2C1c1cccnc1 (stereo not drawn) 3.65%
CS(=O)(=O)Nc1cccc(-c2ccc3ncnc(N4CCOCC4)c3c2)c1 -6.5%
COCCn1c(=O)cnc2cnc(Nc3ccccc3)nc21 -5.45%
O=S(=O)(c1ccccc1)N1CCC[C@@]2(CCN(c3ccccc3)C2)C1 -10.2%
N#CCCn1c(=O)c(-c2cccc(C#N)c2)nc2cnc(Oc3ccccc3)nc21 5.63%
COc1ccc(C(=O)N2CCC3(CCCN(CC(C)C)C3)CC2)cc1 -15%
Cc1cn(CC[C@H](N)C(=O)O)c(=O)[nH]c1=O -3.77% [at 11.4 µM]
CCC(C)NC(=O)C1CC(c2ccc(OC)cc2)=NO1 (stereo not drawn) -15.5%
CCN(CC)S(=O)(=O)c1cc(C(=O)OC)ccc1Cl -5.66%
Cc1ccccc1-c1nc(N2CCOCC2)c2ccccc2n1 -2.84%
C[C@@]12CC[C@@H]3c4ccc(O)cc4CC[C@H]3[C@H]1C[C@@H](O)[C@H]2O 2.27% [at 25.6 µM]
CN(C)C(=O)c1ccc(-c2cc(N(C)Cc3ccco3)ncn2)cc1 -13.6%
N#CCCn1c(=O)cnc2cnc(OCc3ccccc3)nc21 -3.27%
CC(=O)N1CCC2(CC1)CCN(c1ccccn1)CC2 6.43%
CC1CCCC(C)N1C(=O)C1CC(c2ccc(F)cc2)=NO1 (stereo not drawn) -5.48%
C=CCn1c(SCC(=O)NC2CCCCC2)nnc1C1CCCCC1 -0.906%
CCc1c(C)c(C#N)c2nc3ccccc3n2c1Nc1c(C)n(C)n(-c2ccccc2)c1=O -27.3%
Cc1nc(NC(=O)c2ccccc2)sc1-c1csc(Nc2ccc(Cl)cc2)n1 -21.7%
COc1ccc(NC(=O)/C(=C\c2cc(OC)c(OC)cc2[N+](=O)[O-])NC(=O)c2ccccc2)cc1 2.06%
CN(C)CCSCCO 7.16% [at 11.4 µM]
N#Cc1ccccc1NC(=O)Nc1cccs1 -7.31%
Cc1cccn2c(=O)c(/C=N/O)c(N3CCCC3)nc12 -6.64%
Nc1[nH]c(=O)nc2c1ncn2[C@H]1O[C@@H](CO)[C@@H](O)[C@@H]1O 7.59% [at 11.4 µM]
Cc1cc(C)c2cc(C#N)c(NCCOC(=O)c3ccccc3C)nc2c1 6.66%
CCC(=O)O[C@@H]1[C@H](C)O[C@H](O[C@H]2[C@@H](N(C)C)[C@H](O)[C@@H](O[C@@H]3[C@@H](CC=O)C[C@@H](C)[C@@H](O)/C=C\C=C/C[C@@H](C)OC(=O)C[C@@H](OC(=O)CC)[C@H]3OC)O[C@H]2C)C[C@]1(C)O 1.46% [at 25.6 µM]
CCOc1ccc(OCc2ccc(C(=O)N3CCc4ccccc4C3)o2)cc1 -27.5%
O=C(c1ccccc1)N(Cc1ccco1)C1CCS(=O)(=O)C1 (stereo not drawn) 0.77%
CC[C@@H]1OC(=O)[C@H](C)[C@H](O[C@@H]2C[C@](C)(OC)[C@H](O)[C@H](C)O2)[C@H](C)[C@H](O[C@@H]2O[C@@H](C)C[C@@H](N(C)C)[C@@H]2O)[C@](C)(O)C[C@H](C)[C@@H]2N[C@H](COCCOC)O[C@H]([C@@H]2C)[C@]1(C)O 8.43% [at 25.6 µM]
Cc1nn(-c2ccc(F)cc2)c(Cl)c1/C=C(\CCC(=O)O)c1nc2ccccc2s1 -5.38%
Cn1c(=O)c2cc(S(=O)(=O)NCCC(=O)Nc3ccc(Cl)cc3)ccc2n(C)c1=O -13.9%
O=C(/C=C\NCC(=O)c1ccccc1)c1ccccc1 -15.4%
CCOC(=O)N1CCN(C(=O)C(C)SCc2ccccc2)CC1 (stereo not drawn) -25.5%
COc1cccc(-c2nnc3sc(-c4ccc(C)cc4)nn23)c1 -3.08%
COc1ccc(C2C(C(=O)c3ccco3)=C(O)C(=O)N2Cc2cccnc2)cc1OC (stereo not drawn) 29.8%
Cc1ccc(OCC(=O)NNC(=O)CCc2ccccc2)cc1 15.7%
CN(C)CC(O)COc1ccc(C(C)(C)c2ccc(OCC(O)CN(C)C)cc2)cc1 (stereo not drawn) -11.1%
O=C1/C(=C\c2ccc(Br)o2)SC(=Nc2ccccc2)N1c1ccccc1 -10%
N#Cc1cccc(NC(=O)N2CCCC3(CCN(C(=O)c4ccco4)CC3)C2)c1 3.93%
Clc1ccc2c(NCCNc3ccnc4cc(Cl)ccc34)ccnc2c1 -10.3% [at 11.4 µM]
CC(C)=NOCc1ccc(-c2cc(-c3ccccc3)no2)cc1 1.27% [at 11.4 µM]
Oc1ccc(/C=N/NC(=S)NCc2ccco2)cc1 2.33%
O=C1[C@H]2[C@H]3[C@H](O)[C@H](O)C/C(=N/OC[C@@H](O)COCc4ccco4)[C@@H]3CC[C@@H]2C(=O)N1C[C@@H]1CCCO1 3.77% [at 11.4 µM]
Cc1ccc(NC(=O)/C(=C\c2cccc([N+](=O)[O-])c2)NC(=O)c2cccs2)cc1 -1.88%
CCc1nnc2sc(-c3ccc(NC(=O)c4ccco4)cc3)nn12 -18.1%
N=C1SCC(=O)N1c1nc(-c2ccccc2)cs1 7.13%
Cc1ccc(OC(=O)c2cccc(C(=O)Oc3ccc(C)cc3)n2)cc1 8.06%
C=C1C=C(Br)C2(OCCCO2)[C@H]2OC12 (stereo partly drawn) 3.88% [at 11.4 µM]
Nc1cccc(OCc2nc(N)nc(N)c2-c2ccc(Cl)cc2)c1 -14.7% [at 11.4 µM]
COC(=O)C/C=C\[C@@H](C)[C@@H](/C=N\OC[C@@H]1O[C@H](c2ccccc2)C=C[C@@H]1Oc1ccc(OC)cc1)OC -17.7% [at 11.4 µM]
NCCCCCCNS(=O)(=O)c1cccc2ccccc12 3.26%
COCC(=O)N1CCC2(CCCN(C(=O)Nc3cccc(F)c3)C2)CC1 1.9%
COc1ccc(C(=O)n2c(SC)nc3cc4c(cc32)OCCO4)cc1 -8.26%
CCN(CC)C(=O)CSc1nnc(C2CCCCC2)o1 -5.44%
CCOc1ccc(-n2ccnc2SCC(=O)Nc2nnc(CC)s2)cc1 -2.1%
N[C@H](CCC(=O)NCC(=O)O)C(=O)O 6.41%
Cc1ccccc1OCC(=O)N/N=C1\CCOc2c(C)cccc21 9.01%
S=C(S)NCCN1CCNCC1 -7.83% [at 11.4 µM]
CCc1cc2c(=O)c(-c3nc4ccccc4[nH]3)coc2cc1OC(=O)N1CCOCC1 -17.4%
COc1ccc(CCN=CC2=C(O)CC(C)(C)CC2=O)cc1 -0.143%
O=c1nc2ccccc2c2n1CC(CN1CCN(c3cccc(Cl)c3)CC1)N2 (stereo not drawn) -35.5%
CC(C)CO/N=C1/C[C@@H](O)[C@@H](O)[C@@H]2[C@@H]3C(=O)N([C@@H](C)c4ccccc4)C(=O)[C@H]3CC[C@H]12 -7.99% [at 11.4 µM]
CN1CCN(C(=O)C(C(=O)c2ccc(F)cc2)n2ccccc2=O)CC1 (stereo not drawn) 6.96%

AC50, inactive:
CC(C)NC(=O)c1ccc2c(=O)n(Cc3ccco3)c(=S)[nH]c2c1
CC(=O)N[C@@H](C(=O)O)C(C)(C)SN=O

AC50, active:
COc1cccc(-c2ccc3ncnc(N(C)Cc4ccco4)c3c2)c1 10 µM
COc1cccc(-c2cc(=O)c3ccccc3o2)c1N 7.94 µM
CC(=O)NCCNc1nc(-c2ccccc2Cl)nc2ccccc12 12.6 µM
N#Cc1cccc(-c2nccc(NCc3ccccc3)n2)c1 7.94 µM
OCC1CCCN(Cc2ccc(-c3ccccc3)cc2)C1 (stereo not drawn) 0.1 µM
COCCNC(=O)COc1ccc(OCCNC[C@@H](O)COc2ccccc2)cc1 5.01 µM
COc1ccccc1CNc1ncncc1-c1ccoc1 20 µM
N#C/C(=C/c1ccc(N2CCCC2)c([N+](=O)[O-])c1)c1nc2ccccc2[nH]1 0.2 µM
O=S(=O)(NCc1cc(-c2ccccc2Cl)no1)c1ccc(Cl)cc1 12.6 µM
COc1ccc2[nH]cc(CCNc3ccnc(-c4cccc(NS(C)(=O)=O)c4)n3)c2c1 20 µM
CN1CCC(=C2c3ccccc3C=Cc3ccccc32)CC1 2.51 µM
CCN(CC)S(=O)(=O)c1ccc2c3c(cccc13)C(=O)S2 12.6 µM
CN1CCc2cc(NC(=O)Nc3cccnc3)ccc21 25.1 µM
COCCNc1ncnc2ccc(-c3ccccc3CN(C)C)cc12 15.8 µM
O=C(Nc1nc2ccccc2n1CCN1CCCCC1)C1CCCCC1 4.47 µM
N=C(N)SCc1cccc2c(=O)cc(-c3ccccc3)oc12 2.51 µM
C=CCOC(=O)C1=C(C)NC(SCC(=O)OCC)=C(C#N)C1c1ccc(C)cc1 (stereo not drawn) 14.1 µM
N#Cc1cc(N)ccc1Sc1ccc(Cl)cc1 22.4 µM
CCOC(=O)Nc1ccc(NCc2ccc(F)cc2)nc1N 31.6 µM
CCCN=C(N)NCCC[C@H](N)C(=O)O 7.94 µM
COc1ccccc1CN1CC[C@@]2(CCCN(C(=O)c3cccn3C)C2)C1 0.316 µM
Clc1ccc(C2=C3CCCCn4c(-c5ccccc5)c[n+](c43)C2)cc1 1 µM
